Results from PubChem BioAssay (NCI).
Compounds without any hit were thinned out: in the full panel of roughly 79,000, 15% have a hit. Activity calls are given as the source filed them. No stated cut-off is given here; in the data, active means growth inhibition above about 70%; inactive means the rest.

test: NCI Yeast Anticancer Drug Screen. Data for the sgs1 mgt1 strain (AID 161);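 further: 0% = growth of cultures given vehicle only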; settings: S. cerevisiae sgs1 mgt1 strain, at 50.0 µM, hits give high values
How it was run: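 Inhibition of yeast growth, normalised to vehicle-treated controls, is reported for a strain bearing genetic alterations in DNA damage repair.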

Row | Compound | growth inhibition
1 | O=C1C(N=Nc2ccccc2)=C(O)C2C3C=CC(C3)C12 (stereo not drawn) | 95% (active)
2 | CC1CCCC(C(O)(C(=O)O)C2CCCC(C)C2)C1 (stereo not drawn) | 56.5% (inactive)
3 | Cc1c(Cl)ccc2c1NC(=O)C2(O)CC(=O)c1ccc(Cl)cc1 (stereo not drawn) | 99.2% (active)
4 | Cc1cc2c(=O)[nH]c(N)nc2nc1C | -25% (inactive)
5 | C=C1C(=O)O[C@@H]2C[C@@]3(C)CCC[C@H](C)C3=C[C@H]12 | 81.7% (active)
6 | CCC(=NCCCCCCN=C(CC)c1cc(C)cc([N+](=O)[O-])c1O)c1cc(C)cc([N+](=O)[O-])c1O.[Fe] | 72.2% (active)
7 | CCCCN(CCCC)CC(O)c1cc(-c2ccc(Cl)cc2)nc2c(Cl)cccc12 (stereo not drawn) | 99.2% (active)
8 | COc1ccc2c(c1)CC/C(=C\c1ccc(OCCN(C)C)cc1)C2=O | 44.8% (inactive)
9 | CCOC(=O)c1cc2c(nc1NCc1ccc(OC)c(OC)c1)/C(=C/c1ccccc1)CCCC2 | 91.8% (active)
10 | CSCS(=O)C[C@H](CO)NC(=O)/C=C/c1c(C)[nH]c(=O)[nH]c1=O (stereo partly drawn) | 83% (active)
11 | CCOC(=O)c1c(N)sc2c1CCCCC2 | 52% (inactive)
12 | Cc1cc(N)c(C)c2c1[nH]c1ccc(Br)cc12 | 77.2% (active)
13 | N=C(N)Sc1ccc([N+](=O)[O-])cc1Cl | 90.3% (active)
14 | COc1c(OC)c(C2(O)C(=O)N(C)c3ccccc32)c(OC)c(OC)c1C1(O)C(=O)N(C)c2ccccc21 (stereo not drawn) | -4.9% (inactive)
15 | Fc1cccc(NC(=S)SCc2ccc(Cl)cc2)c1 | 99.7% (active)
16 | Cc1ccc(/C=N/NS(=O)(=O)c2ccccc2)c(C)c1 | 15% (inactive)
17 | CCCCCCCCCCCCNC(=O)C[n+]1cccc(C(=O)N(C)C)c1 | 91.4% (active)
18 | CN(C)C(=S)/N=c1\ss/c(=N\S(=O)(=O)c2ccccc2)n1-c1ccccc1 | 64.9% (inactive)
19 | O=C(NCCCl)Nc1c2ccccc2nc2ccccc12 | 24.5% (inactive)
20 | COc1ccccc1NC(=O)/C(=C/c1ccccc1)C(C)=O | 16.7% (inactive)

Row | Compound | growth inhibition
21 | Oc1[nH]c2ccccc2c1N=NC(=S)NCc1ccccn1 | 90.9% (active)
22 | c1cc2c(cc1CCCCCCCCCCc1ccc3c(c1)CCC3)CCC2 | 3.3% (inactive)
23 | C=Cc1ccccc1C1(O)C=CC(OC)(OC)C=C1 | 34.5% (inactive)
24 | CN(C)CC1CCc2c(ccc3ccccc23)C1=O (stereo not drawn) | 71.1% (active)
25 | CCCCC(C)(C)OC(=O)Nc1ccc(Br)cc1 | 97.8% (active)
26 | O=C(Nc1ccc(F)c(Cl)c1)Oc1ccc(Br)cc1Br | 65.8% (inactive)
27 | CCO/C=C1\N=C(C(O)(c2ccc(Cl)cc2)c2ccc(Cl)cc2)OC1=O | 18.8% (inactive)
28 | O=C1c2ccccc2C(O)(c2ccccc2)c2c(Cl)cccc21 (stereo not drawn) | 80.8% (active)
29 | Nc1ccccc1-c1nc2c(ccc3ccccc32)[nH]1 | 88.8% (active)
30 | CCCCCCCCCCCCCCNCCN | 92.5% (active)
31 | CC(C)CCCC(C)C1CCC2C3CC=C4OC(=O)CCC4(C)C3CCC12C (stereo not drawn) | 76.2% (active)
32 | CC(Br)C(=O)c1ccc2cc(Cl)c3ccccc3c2c1 (stereo not drawn) | 46.3% (inactive)
33 | N#CSc1ccc2nc(NCO)sc2c1 | 99.3% (active)
34 | c1ccc2c3[nH]c(c2c1)=Nc1ccc(cc1)-c1nc2ccc(cc2o1)N=c1[nH]c(c2ccccc12)=Nc1ccc2nc(oc2c1)-c1ccc(cc1)N=3 | 82.7% (active)
35 | CCOc1ccc2nc(NC(=O)c3c/c(=N\NC(=O)C[N+](C)(C)C)c4ccc(O)cc4o3)sc2c1 | 99.3% (active)
36 | C[C@@H]1CC=C[C@@H](NC(=O)OCc2ccccc2)[C@H]1C=O | 69.3% (inactive)
37 | O=C(/C=C/c1cccc([N+](=O)[O-])c1)CCl | 99.2% (active)
38 | CCC[CH2][Sn]([CH2]CCC)([O]C(=O)c1cccc(F)c1F)[O]C(=O)c1cccc(F)c1F | 86.5% (active)
39 | O=C(O)CCC(=O)NNc1ccccc1 | 61.9% (inactive)

test: NCI Yeast Anticancer Drug Screen. Data for the cln2 rad14 strain (AID 165);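 further: 0% = growth equal to vehicle treated cultures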; settings: S. cerevisiae cln2 rad14 strain, at 5.0 µM (retest, dose inferred, filed as 0.5), hits give high values
How it was run: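 Compounds are applied to the cln2 rad14 yeast strain, and growth is then compared with that of vehicle-treated cultures to give inhibition.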

Row | Compound | growth inhibition
40 | O=C1C(N=Nc2ccccc2)=C(O)C2C3C=CC(C3)C12 (stereo not drawn) | 1% (inactive)
41 | CC1CCCC(C(O)(C(=O)O)C2CCCC(C)C2)C1 (stereo not drawn) | 68% (inactive)
42 | Cc1c(Cl)ccc2c1NC(=O)C2(O)CC(=O)c1ccc(Cl)cc1 (stereo not drawn) | 31% (inactive)
43 | Cc1cc2c(=O)[nH]c(N)nc2nc1C | -2% (inactive)
44 | C=C1C(=O)O[C@@H]2C[C@@]3(C)CCC[C@H](C)C3=C[C@H]12 | 6% (inactive)
45 | CCC(=NCCCCCCN=C(CC)c1cc(C)cc([N+](=O)[O-])c1O)c1cc(C)cc([N+](=O)[O-])c1O.[Fe] | -7% (inactive)
46 | CCCCN(CCCC)CC(O)c1cc(-c2ccc(Cl)cc2)nc2c(Cl)cccc12 (stereo not drawn) | -3% (inactive)
47 | COc1ccc2c(c1)CC/C(=C\c1ccc(OCCN(C)C)cc1)C2=O | 8% (inactive)
48 | CCOC(=O)c1cc2c(nc1NCc1ccc(OC)c(OC)c1)/C(=C/c1ccccc1)CCCC2 | 28% (inactive)
49 | CSCS(=O)C[C@H](CO)NC(=O)/C=C/c1c(C)[nH]c(=O)[nH]c1=O (stereo partly drawn) | 32% (inactive)
50 | CCOC(=O)c1c(N)sc2c1CCCCC2 | -53% (inactive)
51 | Cc1cc(N)c(C)c2c1[nH]c1ccc(Br)cc12 | -4% (inactive)
52 | N=C(N)Sc1ccc([N+](=O)[O-])cc1Cl | 36% (inactive)
53 | COc1c(OC)c(C2(O)C(=O)N(C)c3ccccc32)c(OC)c(OC)c1C1(O)C(=O)N(C)c2ccccc21 (stereo not drawn) | -10% (inactive)
54 | Fc1cccc(NC(=S)SCc2ccc(Cl)cc2)c1 | -6% (inactive)
55 | Cc1ccc(/C=N/NS(=O)(=O)c2ccccc2)c(C)c1 | -23% (inactive)
56 | CCCCCCCCCCCCNC(=O)C[n+]1cccc(C(=O)N(C)C)c1 | -15% (inactive)
57 | CN(C)C(=S)/N=c1\ss/c(=N\S(=O)(=O)c2ccccc2)n1-c1ccccc1 | -10% (inactive)
58 | O=C(NCCCl)Nc1c2ccccc2nc2ccccc12 | 16% (inactive)
59 | COc1ccccc1NC(=O)/C(=C/c1ccccc1)C(C)=O | 1% (inactive)

Row | Compound | growth inhibition
60 | Oc1[nH]c2ccccc2c1N=NC(=S)NCc1ccccn1 | 31% (inactive)
61 | c1cc2c(cc1CCCCCCCCCCc1ccc3c(c1)CCC3)CCC2 | -4% (inactive)
62 | C=Cc1ccccc1C1(O)C=CC(OC)(OC)C=C1 | 17% (inactive)
63 | CN(C)CC1CCc2c(ccc3ccccc23)C1=O (stereo not drawn) | 12% (inactive)
64 | CCCCC(C)(C)OC(=O)Nc1ccc(Br)cc1 | 43% (inactive)
65 | O=C(Nc1ccc(F)c(Cl)c1)Oc1ccc(Br)cc1Br | -5% (inactive)
66 | CCO/C=C1\N=C(C(O)(c2ccc(Cl)cc2)c2ccc(Cl)cc2)OC1=O | 1% (inactive)
67 | O=C1c2ccccc2C(O)(c2ccccc2)c2c(Cl)cccc21 (stereo not drawn) | 1% (inactive)
68 | Nc1ccccc1-c1nc2c(ccc3ccccc32)[nH]1 | 8% (inactive)
69 | CCCCCCCCCCCCCCNCCN | 27% (inactive)
70 | CC(C)CCCC(C)C1CCC2C3CC=C4OC(=O)CCC4(C)C3CCC12C (stereo not drawn) | -2% (inactive)
71 | CC(Br)C(=O)c1ccc2cc(Cl)c3ccccc3c2c1 (stereo not drawn) | -4% (inactive)
72 | N#CSc1ccc2nc(NCO)sc2c1 | -9% (inactive)
73 | c1ccc2c3[nH]c(c2c1)=Nc1ccc(cc1)-c1nc2ccc(cc2o1)N=c1[nH]c(c2ccccc12)=Nc1ccc2nc(oc2c1)-c1ccc(cc1)N=3 | 17% (inactive)
74 | CCOc1ccc2nc(NC(=O)c3c/c(=N\NC(=O)C[N+](C)(C)C)c4ccc(O)cc4o3)sc2c1 | 13% (inactive)
75 | C[C@@H]1CC=C[C@@H](NC(=O)OCc2ccccc2)[C@H]1C=O | -8% (inactive)
76 | O=C(/C=C/c1cccc([N+](=O)[O-])c1)CCl | -22% (inactive)
77 | CCC[CH2][Sn]([CH2]CCC)([O]C(=O)c1cccc(F)c1F)[O]C(=O)c1cccc(F)c1F | 55% (inactive)
78 | O=C(O)CCC(=O)NNc1ccccc1 | 8% (inactive)
